# SF1 inhibitor – SF-1 (human) inhibition. Q13285. CHO-K1 Gal4-SF-1 LBD luciferase reporter. inhibition, % at 10 µM. 65,000 compounds, 0.55% hits. AID 525;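 active means inhibition above the mean inhibition of all tested compounds plus 3 SD, cut at about 48% in these data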
# Target sequence (Q13285 whole entry, looked up, the tested form may be a part): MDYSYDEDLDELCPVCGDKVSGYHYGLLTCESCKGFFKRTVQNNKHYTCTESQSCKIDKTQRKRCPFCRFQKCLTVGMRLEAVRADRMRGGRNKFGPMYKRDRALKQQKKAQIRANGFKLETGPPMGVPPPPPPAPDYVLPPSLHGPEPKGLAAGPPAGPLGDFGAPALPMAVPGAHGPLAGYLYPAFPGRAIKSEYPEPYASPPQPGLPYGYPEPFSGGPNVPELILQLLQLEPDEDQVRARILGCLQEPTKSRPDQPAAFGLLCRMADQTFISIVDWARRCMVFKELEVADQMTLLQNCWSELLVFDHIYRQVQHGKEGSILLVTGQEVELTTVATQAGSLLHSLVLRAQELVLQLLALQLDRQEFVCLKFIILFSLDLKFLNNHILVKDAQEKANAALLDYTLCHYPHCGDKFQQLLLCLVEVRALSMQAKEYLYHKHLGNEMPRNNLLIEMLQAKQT
# A number is an active result; i = inactive. The entries come from a sample that favours hits as a whole.
SMILES,SF1 inhibitor
O=P(CN1CCN(c2ccccc2)CC1)(N1CCCCC1)N1CCCCC1,i
COCCn1cc(C(=O)N2CCC3(CC2)OCCO3)c2c3ccccc3n(C)c2c1=O,i
COc1ccc(C2C(C(=O)N3CCC4(CC3)OCCO4)c3cc(OC)c(OC)cc3C(=O)N2C)cc1 (configuration not stated),i
CC(C)NS(=O)(=O)c1ccc(OCC(=O)N2CCN(Cc3ccccc3)CC2)c(Cl)c1,i
Cn1ncnc2c(=O)n(C)c(=O)nc1-2,96
Cc1ccc2cc3cc(C(=O)N4CCC5(CC4)OCCO5)oc3nc2c1,i
CCCCn1c(O)c(C=NCCCN(CC)CC)c(=O)[nH]c1=O,i
C=CCn1c(O)c(C(C)=Nc2ccc(C(=O)OCC)cc2)c(=O)[nH]c1=O,i
CCOc1cc2[nH]c(=S)n(CCCC(=O)N3CCC4(CC3)OCCO4)c(=O)c2cc1OCC,i
COC(=O)N(c1ccccc1)P1(=S)OCCO1,i
O=C1C2CCN(CC2)[C@@H]1Cc1ccc2ccccc2c1O,i
CCCCn1c(O)c(C=NCCN2CCCCC2)c(=O)[nH]c1=O,i
COc1cccc(-c2cc(C(F)(F)F)n3nc(C(=O)N4CCC5(CC4)OCCO5)cc3n2)c1,i
CC(C(N)=O)N1CC(c2ccccc2)CC1=O (configuration not stated),i
C[C@]12CCC(=O)C=C1CCC1C2CC[C@@]2(C)C1CC[C@@]2(O)CC#N (some centres not stated),i
OC1(c2ccc(F)cc2)CC2CCC(C1)N2Cc1nnnn1C1CCCCC1 (configuration not stated),i
CN1CCN(C(=O)COc2ccc(-c3nc4ccccc4s3)cc2)CC1,71
CCC(=NCC1CCCO1)c1c(O)[nH]c(=O)[nH]c1=O (configuration not stated),i
COC(=O)c1ccc(N2C(=O)CC(N3CCC(n4c(=O)[nH]c5ccccc54)CC3)C2=O)cc1 (configuration not stated),54
CN1C(=O)C(C2(C#N)CCCCC2)C(=O)N(C)C1=O,i
C=CCOC(=O)C1=C(C)OC(N)=C(C#N)[C@@]12C(=O)N(CC(N)=O)c1ccccc12,i
C[C@@]1(CO)[C@H](O)CC[C@@]2(C)[C@H]1CC[C@H]1C[C@@H]3C[C@@]12CC[C@]3(O)CO,84
CCOP1(=S)Oc2cc3c(cc2C(C(=O)OC)(C(F)(F)F)O1)OCO3 (configuration not stated),i
Cc1cccc(N2CCc3c2nc2ccccc2c3N)c1,i
Cc1c2ccncc2c(C)c2c1[nH]c1ccccc12,76
